# Measurements taken from PubChem BioAssay (NCATS).
# Results filed as inconclusive are left out. A call without a number means that no potency is given here. Activity calls are given as the source filed them. Calls come from the whole dose curve; as a rule, active = well fitted curve in the direction sought with a large enough effect; inconclusive = small, poorly fitted or top-dose-only effect, or another doubt; inactive = no such curve, though single readings can be large; an effect the other way counts as inactive or inconclusive.
# How the values were obtained:
# [1] = S16 Schwann cell viability assay (CellTiter-Glo assay) (AID 624031);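 note: cellular ATP luminescence as a viability measure; nearly all actives have a fitted effect of over 70% in size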
# How it was run: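 CellTiter-Glo ATP luminescence counter-screen in untransfected S16 rat Schwann cells, 24h compound exposure at 37 degree Celsius after overnight seeding (500-750 cells/well); response scaled between cell-free wells and DMSO (0% activity), curves classed by r2 and magnitude.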
# ATS189 = assay: qHTS profiling for inhibitors of Plasmodium falciparum proliferation (AID 504749); note: nearly all actives have a fitted effect of over 60% in size; note: potency is the fitted concentration of half-maximal effect; conditions: P. falciparum in erythrocytes, SYBR Green DNA, 72 h; series mostly up to 12.8 µM
# How it was run: (§1)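 Fluorescence of SYBR Green-bound parasite DNA, read at 485/535 nm, served as the growth measure. Infected erythrocytes were cultured with compound 72 h; artemisinin (0.29 uM) and DMSO wells defined the normalization range.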
# CP185 = assay: as above; conditions: P. falciparum in erythrocytes, SYBR Green DNA, 72 h; series mostly up to 12.8 µM
# How it was run: as §1
# CP191 = assay: as above; conditions: P. falciparum in erythrocytes, SYBR Green DNA, 72 h; series mostly up to 12.8 µM
# How it was run: as §1
# CP201 = assay: as above; conditions: P. falciparum in erythrocytes, SYBR Green DNA, 72 h; series mostly up to 12.8 µM
# How it was run: as §1
# CP256 = assay: as above; conditions: P. falciparum in erythrocytes, SYBR Green DNA, 72 h; series mostly up to 12.8 µM
# How it was run: as §1
# CP325 = assay: as above; conditions: P. falciparum in erythrocytes, SYBR Green DNA, 72 h; series mostly up to 12.8 µM
# How it was run: as §1
# CP329 = assay: as above; conditions: P. falciparum in erythrocytes, SYBR Green DNA, 72 h; series mostly up to 12.8 µM
# How it was run: as §1
# CP335 = assay: as above; conditions: P. falciparum in erythrocytes, SYBR Green DNA, 72 h; series mostly up to 12.8 µM
# How it was run: as §1
# DFO2036 = assay: as above; conditions: P. falciparum in erythrocytes, SYBR Green DNA, 72 h; series mostly up to 12.8 µM
# How it was run: as §1
# Dd2 = assay: as above; conditions: P. falciparum in erythrocytes, SYBR Green DNA, 72 h; series mostly up to 12.8 µM
# How it was run: as §1
# ECU = assay: as above; conditions: P. falciparum in erythrocytes, SYBR Green DNA, 72 h; series mostly up to 12.8 µM
# How it was run: as §1
# HB3 = assay: as above; conditions: P. falciparum in erythrocytes, SYBR Green DNA, 72 h; series mostly up to 12.8 µM
# How it was run: as §1
# N140 = assay: as above; conditions: P. falciparum in erythrocytes, SYBR Green DNA, 72 h; series mostly up to 12.8 µM
# How it was run: as §1
# SC27B = assay: as above; conditions: P. falciparum in erythrocytes, SYBR Green DNA, 72 h; series mostly up to 12.8 µM
# How it was run: as §1
# TAB113 = assay: as above; conditions: P. falciparum in erythrocytes, SYBR Green DNA, 72 h; series mostly up to 12.8 µM
# How it was run: as §1
# TAB165 = assay: as above; conditions: P. falciparum in erythrocytes, SYBR Green DNA, 72 h; series mostly up to 12.8 µM
# How it was run: as §1
# CP247 = assay: as above; conditions: P. falciparum in erythrocytes, SYBR Green DNA, 72 h; series mostly up to 12.8 µM
# How it was run: as §1
# PC15 = assay: as above; conditions: P. falciparum in erythrocytes, SYBR Green DNA, 72 h; series mostly up to 12.8 µM
# How it was run: as §1
# 7G8 = assay: as above; conditions: P. falciparum in erythrocytes, SYBR Green DNA, 72 h; series mostly up to 12.8 µM
# How it was run: as §1
Structure (SMILES),Potency [1],Potency (ATS189),Potency (CP185),Potency (CP191),Potency (CP201),Potency (CP256),Potency (CP325),Potency (CP329),Potency (CP335),Potency (DFO2036),Potency (Dd2),Potency (ECU),Potency (HB3),Potency (N140),Potency (SC27B),Potency (TAB113),Potency (TAB165),Potency (CP247),Potency (PC15),Potency (7G8)
CC[C@H](NC(C)C)[C@H](O)c1ccc(O)c(O)c1,inactive,inactive,inactive,inactive,inactive,inactive,inactive,inactive,inactive,inactive,inactive,inactive,inactive,inactive,inactive,inactive,inactive,–,–,–
C[C@@H](CN(C)C)CN1c2ccccc2CCc2ccccc21,–,inactive,inactive,–,inactive,inactive,inactive,inactive,inactive,inactive,–,inactive,inactive,–,inactive,inactive,inactive,inactive,inactive,–
CCN(CC)CCC[C@H](C)Nc1c2ccc(Cl)cc2nc2ccc(OC)cc12,inactive,891 nM (active),708 nM (active),398 nM (active),1200 nM (active),631 nM (active),426 nM (active),1200 nM (active),536 nM (active),398 nM (active),447 nM (active),447 nM (active),251 nM (active),891 nM (active),1260 nM (active),891 nM (active),398 nM (active),1120 nM (active),447 nM (active),282 nM (active)
CCC[C@H]1C(=O)N2C(N(C)C)=Nc3ccc(C)cc3N2C1=O,inactive,inactive,inactive,inactive,inactive,inactive,inactive,inactive,inactive,inactive,inactive,inactive,inactive,inactive,inactive,inactive,inactive,inactive,inactive,inactive
CCN[C@@H]1C[C@H](C)S(=O)(=O)c2sc(S(N)(=O)=O)cc21,–,inactive,inactive,inactive,inactive,inactive,inactive,inactive,inactive,inactive,inactive,inactive,inactive,inactive,inactive,inactive,inactive,inactive,inactive,inactive
NS(=O)(=O)c1cc([C@@]2(O)NC(=O)c3ccccc32)ccc1Cl,inactive,inactive,inactive,inactive,inactive,inactive,inactive,inactive,inactive,inactive,inactive,inactive,inactive,inactive,inactive,inactive,inactive,inactive,inactive,inactive
CC(=O)Nc1c(I)c(C(=O)N[C@H]2[C@@H](O)[C@H](O)[C@H](CO)O[C@@H]2O)c(I)c(N(C)C(C)=O)c1I,inactive,inactive,inactive,inactive,inactive,inactive,inactive,inactive,inactive,inactive,inactive,inactive,inactive,inactive,inactive,inactive,inactive,inactive,inactive,inactive
CN(C)[C@H]1C(=O)C(C(=O)NCN2CCCC2)=C(O)[C@]2(O)C(=O)C3=C(O)c4c(O)cccc4[C@@](C)(O)[C@H]3C[C@@H]12,inactive,inactive,inactive,inactive,inactive,inactive,inactive,inactive,inactive,inactive,inactive,inactive,inactive,inactive,inactive,inactive,inactive,inactive,inactive,inactive
C[C@@H](C(=O)O)c1cccc(C(=O)c2ccccc2)c1,inactive,–,–,–,–,–,–,–,–,–,–,–,–,–,–,–,–,–,–,–
COc1ccc(C[C@@H]2c3cc(OC)c(OC)cc3CC[N@+]2(C)CCC(=O)OCCCCCOC(=O)CC[N@@+]2(C)CCc3cc(OC)c(OC)cc3[C@H]2Cc2ccc(OC)c(OC)c2)cc1OC,inactive,inactive,inactive,inactive,inactive,inactive,inactive,inactive,inactive,inactive,inactive,inactive,inactive,inactive,inactive,inactive,inactive,inactive,inactive,inactive
C[C@@H](C(=O)O)c1ccc(C(=O)c2cccs2)cc1,–,inactive,inactive,inactive,inactive,inactive,inactive,inactive,inactive,inactive,inactive,inactive,inactive,inactive,inactive,inactive,inactive,inactive,inactive,inactive
C[n+]1ccccc1/C=N\O,inactive,inactive,inactive,inactive,inactive,inactive,inactive,inactive,inactive,inactive,inactive,inactive,inactive,inactive,inactive,inactive,inactive,inactive,inactive,inactive
CO[C@H]1C[C@@H](O[C@@H]2[C@H](C)[C@H](O[C@@H]3O[C@@H](C)C[C@@H](N(C)C)[C@@H]3O)[C@H](C)C[C@]3(CO3)C(=O)[C@H](C)[C@H](O)[C@H](C)[C@H](C)OC(=O)[C@@H]2C)O[C@@H](C)[C@H]1O,inactive,inactive,inactive,inactive,inactive,inactive,inactive,inactive,inactive,inactive,inactive,inactive,inactive,inactive,inactive,inactive,inactive,inactive,inactive,inactive
C/C=C\C(=O)N(CC)c1ccccc1C,inactive,inactive,inactive,inactive,inactive,inactive,inactive,inactive,inactive,inactive,inactive,inactive,inactive,inactive,inactive,inactive,inactive,inactive,inactive,inactive
CC(C)(O/N=C(\C(=O)N[C@@H]1C(=O)N2C(C(=O)[O-])=C(C[n+]3ccccc3)CS[C@@H]12)c1csc(N)n1)C(=O)O,inactive,inactive,inactive,inactive,inactive,inactive,inactive,inactive,inactive,inactive,inactive,inactive,inactive,inactive,inactive,inactive,inactive,inactive,inactive,inactive
CO/N=C(/C(=O)NC1C(=O)N2C(C(=O)O)=C(CSc3nc(=O)c(O)nn3C)CSC12)c1csc(N)n1 (centres undefined),inactive,inactive,inactive,inactive,inactive,inactive,inactive,inactive,inactive,inactive,inactive,inactive,inactive,inactive,inactive,inactive,inactive,inactive,inactive,inactive
CC1(C)Oc2ccc(C#N)cc2[C@H](N2CCCC2=O)[C@H]1O,inactive,inactive,inactive,inactive,inactive,inactive,inactive,inactive,inactive,inactive,inactive,inactive,inactive,inactive,inactive,inactive,inactive,inactive,inactive,inactive
CCN1C(=O)N[C@@H](c2ccccc2)C1=O,inactive,inactive,inactive,inactive,inactive,inactive,inactive,inactive,inactive,inactive,inactive,inactive,inactive,inactive,inactive,inactive,inactive,inactive,inactive,inactive
CC1(C)S[C@@H]2[C@H](NC(=O)[C@H](C(=O)O)c3ccsc3)C(=O)N2[C@H]1C(=O)O,inactive,inactive,inactive,inactive,inactive,inactive,inactive,inactive,inactive,inactive,inactive,inactive,inactive,inactive,inactive,inactive,inactive,inactive,inactive,inactive
CC(=O)OCC1=C(C(=O)O)N2C(=O)[C@@H](NC(=O)CSc3ccncc3)[C@@H]2SC1,inactive,inactive,inactive,inactive,inactive,inactive,inactive,inactive,inactive,inactive,inactive,inactive,inactive,inactive,inactive,inactive,inactive,inactive,inactive,inactive
O=c1[nH]cnc2c1ncn2C1OC(CO)C(O)C1O (centres undefined),inactive,inactive,inactive,inactive,inactive,inactive,inactive,inactive,inactive,inactive,inactive,inactive,inactive,–,inactive,inactive,inactive,inactive,inactive,inactive
Cn1c(=O)c2c(ncn2C[C@@H](O)CO)n(C)c1=O,inactive,inactive,inactive,–,inactive,inactive,inactive,inactive,inactive,inactive,inactive,inactive,inactive,inactive,inactive,inactive,inactive,inactive,inactive,inactive
C[N+]1(C)CCC[C@@H](OC(=O)C(O)(c2ccccc2)c2ccccc2)C1,inactive,inactive,inactive,inactive,inactive,inactive,inactive,inactive,inactive,inactive,inactive,inactive,inactive,inactive,inactive,inactive,inactive,inactive,inactive,inactive
CN[C@@H](CC(C)C)C(=O)N[C@@H]1C(=O)N[C@H](CC(N)=O)C(=O)N[C@@H]2C(=O)N[C@H]3C(=O)N[C@H](C(=O)N[C@H](C(=O)O)c4cc(O)cc(O)c4-c4cc3ccc4O)[C@H](O)c3ccc(c(Cl)c3)Oc3cc2cc(c3O[C@H]2O[C@@H](CO)[C@@H](O)[C@@H](O)[C@@H]2O[C@@H]2C[C@](C)(N)[C@H](O)[C@H](C)O2)Oc2ccc(cc2Cl)[C@@H]1O,inactive,inactive,inactive,inactive,inactive,inactive,inactive,inactive,inactive,inactive,inactive,inactive,inactive,inactive,inactive,inactive,inactive,inactive,inactive,inactive
CC(=O)O[C@@H](C)C[N+](C)(C)C,inactive,inactive,inactive,inactive,inactive,inactive,inactive,inactive,inactive,inactive,inactive,inactive,inactive,inactive,inactive,inactive,inactive,inactive,inactive,inactive
